The list is not random: actives were taken first. Their share in the collection is about 5.7%.
FAS TE block – FAS thioesterase domain inhibitors, primary screen, biochemical, fluorescence intensity, uHTS; Fatty acid synthase (Homo sapiens), P49327; recombinant FAS-TE, OMFH fluorogenic substrate, fluorescence endpoint; inhibition, % at 15 µM; actives 0.67% (n = 360,000); AID 602261, 2012;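 active = compounds whose normalised, plate-corrected inhibition of enzyme fluorescence in the single-dose primary screen is 50% or more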
MPTP inh – mitochondrial permeability transition pore inhibitors, primary screen, biochemical, isolated mouse mitochondria, absorbance; Ca2+ swelling absorbance, 30 min; inhibition, % at 10 µM; actives 1.4% (n = 360,000);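 active = inhibition of 50% or more, scaled per plate between neutral and stimulator controls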
NR3A LBD binder – binders of NR3A ligand-binding domain, primary screen, biophysical, differential scanning fluorimetry, uHTS; Tm shift relative to glycine control, % at 25 µM; Glutamate receptor ionotropic, NMDA 3A (GRIN3A) ligand-binding domain; NR3A LBD differential scanning fluorimetry, Tm shift; 0% = protein alone, 100% = glycine-bound protein; actives 2.5% (n = 340,000);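 active = melting temperature shift of at least 10% of the positive control shift, at one fixed dose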
rCAG binder – binders of r(CAG) RNA repeats, primary screen, biochemical, fluorescence | r(CAG) RNA repeat, TO-PRO-1 dye displacement fluorescence | inhibition, % at 3 µM | actives 1.3% (n = 370,000);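 active = inhibition above the plate cutoff, the mean of all test compounds on that plate plus 3 SD, cut at about 35% in these data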;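 also: higher means more dye released from RNA so lower well fluorescence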
Myeloid diff MLP – induction of myeloid progenitor differentiation, primary screen, cell-based, flow cytometry, MLPCN library. calls only at 10 µM. actives 1% (n = 360,000). ER-HoxA9 myeloid progenitors, lysozyme-GFP differentiation;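 active = normalized GFP-positive differentiation at or above the plate's own cutoff, the solvent-only control mean plus 3 SD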;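 also: cells exposed to compound for four days before flow analysis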
Myeloid diff – inducers of myeloid progenitor differentiation, confirmation, cell-based, GFP/Mac1 flow cytometry, cherry pick 01; shares compounds with Myeloid diff MLP; ER-HoxA9 myeloid progenitors, GFP/Mac1 double-positive flow; calls only; actives 2% (n = 2,300); AID 651706, 2012;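 active = share of green or green-and-red cells above 9 and 9% in run 1 or 4 and 3% in run 2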
GFP autofluor – flagged as fluorescent in myeloid differentiation counter-screen; shares compounds with Myeloid diff MLP; ER-HoxA9 myeloid progenitors, no estrogen, GFP autofluorescence flow cytometry; vehicle wells 0%, positive control 100%; fluorescence response, % (concentration not given with the values); actives 7.4% (n = 2,300); AID 651707;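 active = over 5% cells positive for green fluorescent reporter, or over 2% positive for both it and APC stain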
Of the large screens only hits and unclear results are named; the others gave an inactive call (follow-up assays come after a bar, where shown).

COC(=O)c1cc(NS(=O)(=O)c2ccc(C)c3ccccc23)ccc1N1CCOCC1	none | Myeloid diff inactive | GFP autofluor inactive
CNc1ccc([N+](=O)[O-])cc1-c1nc2ccccc2[nH]c1=O	Myeloid diff MLP active | Myeloid diff inactive | GFP autofluor inactive
COc1cc(/C=C2\SC(=S)N(N3CCOCC3)C2=O)ccc1O	none
CCN(CC)CCN(C(=O)c1ccc(S(=O)(=O)N(C)C2CCCCC2)cc1)c1nc2c(C)cccc2s1	none
CC(C)N(C(=O)CN(C#N)c1nc(N(C)C)nc(N(C)C)n1)c1ccccc1	none | Myeloid diff inactive | GFP autofluor inactive
COc1nc(OC)nc(N2CCCCCC2)n1	none | Myeloid diff inactive | GFP autofluor inactive
CCc1c(-c2ccccc2F)ncn1Cc1cccc(-c2ccccc2)c1	none (no result: FAS TE block, NR3A LBD binder) | Myeloid diff inactive | GFP autofluor inactive
Nc1ccc(S(=O)(=O)Nc2nccc(/C=C/c3cccc(Br)c3)n2)cc1	Myeloid diff MLP active | Myeloid diff inactive | GFP autofluor inactive
O=C(Cn1cc([N+](=O)[O-])ccc1=O)N1CCc2ccccc21	none
CC1CCCCC1NC(=O)CSc1nc2ccccc2c(=O)n1Cc1ccco1 (centres undefined)	Myeloid diff MLP active | Myeloid diff inactive | GFP autofluor inactive
C=CCn1c(N)cc(=O)nc1SCC(=O)NC(C)c1ccccc1 (centres undefined)	none | Myeloid diff inactive | GFP autofluor inactive
O=C(NCc1ccccc1)C(c1ccc(C(F)(F)F)cc1)N1CCN(CCN2CCOCC2)CC1 (centres undefined)	none (no result: FAS TE block, NR3A LBD binder) | Myeloid diff inactive | GFP autofluor inactive
CC(C)(C)NC(=O)C(c1ccc(-c2ccccc2)cc1)N(C[C@H]1CC[C@@H]([C@@H]2CC[C@H](CO)O2)O1)C(=O)c1ccc(C(C)(C)C)cc1 (some centres undefined)	none | Myeloid diff inactive | GFP autofluor inactive
COc1ccccc1CC1(C)NC(=O)N(CC(=O)N2CCc3ccccc3C2)C1=O (centres undefined)	none | Myeloid diff inactive | GFP autofluor inactive
CCCCCCCCN1C(=O)[C@@H](CC(=O)N2CCOCC2)C[C@@]2(C(=O)OC)C1=C[C@H](C(C)C)O[C@@H]2C1CC1	none (no result: FAS TE block, MPTP inh, NR3A LBD binder, Myeloid diff MLP)
Cc1ccc(/C=C/c2onc(C)c2S(=O)(=O)N2CCC(C(=O)N3CCCCC3)CC2)cc1	none | Myeloid diff inactive | GFP autofluor inactive
O=[N+]([O-])c1cc(-c2ccc(C(=S)N3CCOCC3)o2)ccc1Cl	Myeloid diff MLP active | Myeloid diff inactive | GFP autofluor inactive
CCN(CC)CCOC(=O)c1ccc(N/C=C(/C#N)c2nc(-c3ccc(OC)cc3)cs2)cc1	none | Myeloid diff inactive | GFP autofluor inactive
CCCCc1c(-c2ccccc2OC)ncn1Cc1cc(F)ccc1F	none (no result: FAS TE block, MPTP inh, NR3A LBD binder, Myeloid diff MLP)
COCc1cc(N2CCN(C(=O)OC(C)(C)C)C[C@H]2C)ccc1N1CCN(Cc2ccccc2)[C@H](C)C1	none (no result: FAS TE block, MPTP inh, NR3A LBD binder, Myeloid diff MLP)
CCC(C)NCCOCCSc1ccc(Cl)cc1 (centres undefined)	none
Cc1ccc(C(=O)NNC(=O)CSc2nnc(C3CC3)n2C)cc1	none
O=c1[nH]c(/C=C/c2cccc3ccccc23)nc2ccccc12	none
O=c1[nH]c(=S)n2c(c1-c1ccccc1)OC(CBr)C2 (centres undefined)	Myeloid diff MLP active (no result: NR3A LBD binder) | Myeloid diff inactive | GFP autofluor inactive
CCN1C(=O)[C@@H]2[C@@H]3CN(S(=O)(=O)c4ccc(C)cc4)[C@@H](c4ccccc4)[C@@H]3C(=O)C[C@@H]2C1=O	none (no result: NR3A LBD binder)
CCS(=O)(=O)c1ccc2c(c1)N(S(=O)(=O)c1ccc(Cl)cc1)CC(C(=O)O)O2 (centres undefined)	none
CC(C)(C)C(=O)OC12CCCN(C1)/C(=C/c1cccc(Cl)c1)C2 (centres undefined)	none (no result: FAS TE block, MPTP inh, NR3A LBD binder, Myeloid diff MLP)
O=C(/C=C(\Nc1cccc(F)c1)c1ccccc1)c1ccccc1	none (no result: FAS TE block, MPTP inh, NR3A LBD binder, Myeloid diff MLP)
COc1ccccc1NC(=O)N1CCN(c2ccccc2F)CC1	none | Myeloid diff inactive | GFP autofluor inactive
O=C(NCC1CCCO1)C(c1ccc(F)cc1)N(C(=O)Cn1nnc(-c2ccc(F)cc2)n1)c1cccc(O)c1 (centres undefined)	none | Myeloid diff inactive | GFP autofluor inactive
COC(=O)c1cccc(Cn2ccc3ccc(-c4ccc5ccn(C(=O)c6ccc(C)cc6)c5c4)cc32)c1	none (no result: FAS TE block, MPTP inh, NR3A LBD binder, Myeloid diff MLP)
Cn1cnc([N+](=O)[O-])c1SCCO	none
CSc1ccccc1NC(=O)Nc1cccc(F)c1	none
O=C(O)[C@@H](O)[C@H](O)C(=O)O	none
O=C(O)c1ccc(-c2nc3ccccc3s2)o1	none
COCCCNC(=O)c1cc(-c2cccnc2)nc2ccccc12	none
CCOP(=O)(OCC)C(NC(=O)Nc1ccc(Cl)c(Cl)c1)C(N)=O (centres undefined)	none | Myeloid diff inactive | GFP autofluor inactive
CCOc1ccc(NC(=O)COC(=O)Cn2nc(C)c([N+](=O)[O-])c2C)cc1OCC	Myeloid diff MLP active | Myeloid diff inactive | GFP autofluor inactive
CCCCNC(=O)OC1CCC12CCC(c1ccccc1)CC2 (centres undefined)	none (no result: FAS TE block, MPTP inh, NR3A LBD binder, Myeloid diff MLP)
CCc1cccc(OCC(=O)Nc2c[nH]c(=O)[nH]c2=O)c1	none
COc1ccc(-c2sc3cc(OC)c(OC)cc3c2-c2ccc(O)cc2)cc1	none | Myeloid diff inactive | GFP autofluor inactive
Cc1ccc(C)c(S(=O)(=O)N2CCN(C(=O)CCC(=O)c3cc(C)sc3C)CC2)c1	Myeloid diff MLP active | Myeloid diff inactive | GFP autofluor inactive
COc1cc(NS(=O)(=O)c2ccc(NC(=O)COc3cccc(C)c3)cc2)nc(OC)n1	none
Cc1ccc(C)c(OCc2nnc(N)s2)c1	none | Myeloid diff inactive | GFP autofluor inactive
CN1CCc2c(sc(/N=C/c3c[nH]c4ccccc34)c2C#N)C1	Myeloid diff MLP active | Myeloid diff inactive | GFP autofluor 16
CC(Oc1cccc(Cl)c1)C(=O)Nc1ccccc1N1CCCCC1 (centres undefined)	none
CC(C)NC(=O)N(C)C[C@H]1Oc2ccc(NS(=O)(=O)c3cccs3)cc2C(=O)N([C@H](C)CO)C[C@@H]1C	none | Myeloid diff inactive | GFP autofluor inactive
CC1CN(c2sc(S(C)(=O)=O)nc2S(=O)(=O)c2ccc(Cl)cc2)CC(C)O1 (centres undefined)	none | Myeloid diff inactive | GFP autofluor inactive
CSc1cccc(NC(=O)CN2C(=O)c3ccccc3S2(=O)=O)c1	none | Myeloid diff inactive | GFP autofluor inactive
CC(=O)N1CCc2cc(S(=O)(=O)NCCC(=O)Nc3ccc4c(c3)OCCO4)ccc21	none (no result: rCAG binder) | Myeloid diff inactive | GFP autofluor inactive
COC(=O)[C@]12C[C@H](CC(=O)N3CCCC3)C(=O)N(Cc3cccc4ccccc34)C1=C[C@H](C(C)(C)C)O[C@@H]2C	none (no result: FAS TE block, MPTP inh, NR3A LBD binder, Myeloid diff MLP)
Cc1ccc(Cl)c(OCC(=O)Nc2cc(S(=O)(=O)N3CCOCC3)ccc2N2CCCC2)c1	none

From PubChem BioAssay
